# CCT chaperon mod: High-Throughput Screening for Modulators of Cytosolic Chaperonin Activity; purified chaperonin ATPase assay, HTRF ADP detection, 30 min; actives 0.3% (n = 360,000); activity change, % (no concentration beside the values), hits read low; in the data active = activity change below about -30%; also: % is scaled to controls: 0 for no effect and ±100 for the full control effect
#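 First, chaperonin was dispensed at 40 nM or 20 nM final depending on batch activity. Next, compounds were pinned at 76 uM and ATP added at 10 uM. After 30 min at 37 °C, ADP detection reagents ran 30 min at ambient temperature.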
# ERG-DNA inh: qHTS for Small Molecule Inhibitors of the ERG Ets/DNA interaction. Transcriptional regulator ERG (Homo sapiens), P11308. fluorescence polarization, His-ERG Ets domain / labelled DNA. Potency, µM (titrated, usually from 76.9 µM), without a hit: top-dose FP activity, negative = inhibition, usual class: inhibitors. actives 0.028% (n = 370,000). AID 624246, 2012; active = well fitted inhibition curve with a large enough effect in the polarisation, with a control signal flat; inconclusive = small, poorly fitted or top-dose-only effect, or effect the other way, or a change in a side signal; inactive = no such curve, though single readings can be large or run the other way; the % refers to the polarisation;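 also: polarization taken with two DNA probes labelled with fluorescein and Texas red; potency is read from the fitted curve at half-maximal effect; % of control where 0% means no effect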
# Target sequence (P11308 whole entry, looked up, the tested form may be a part): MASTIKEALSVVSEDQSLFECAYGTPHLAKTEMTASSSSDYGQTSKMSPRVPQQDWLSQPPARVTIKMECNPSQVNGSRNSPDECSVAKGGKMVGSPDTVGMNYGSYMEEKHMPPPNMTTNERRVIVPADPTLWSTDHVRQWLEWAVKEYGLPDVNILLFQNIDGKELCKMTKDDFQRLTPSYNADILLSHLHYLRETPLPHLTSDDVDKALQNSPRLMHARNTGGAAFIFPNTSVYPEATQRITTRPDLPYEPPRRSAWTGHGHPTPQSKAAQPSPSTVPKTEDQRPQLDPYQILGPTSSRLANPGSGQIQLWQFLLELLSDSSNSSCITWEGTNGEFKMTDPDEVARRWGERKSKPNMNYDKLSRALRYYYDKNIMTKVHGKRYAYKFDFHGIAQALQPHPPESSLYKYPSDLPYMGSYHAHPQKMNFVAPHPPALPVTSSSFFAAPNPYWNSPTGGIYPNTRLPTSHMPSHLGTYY
#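 His-tagged ERG Ets domain (1 uM in the protein solution; 300mM KCl, 50mM Tris-HCl, 1mM EDTA, 1mM DTT, pH 7.5) received compound, then a probe mix of 5 nM fluorescein-DNA and 100nM Texas-615-DNA. Fluorescence polarization was read for both dyes.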
# Mm-Cpn inhibitor: Inhibitors of TCP-1 ring complex (TRiC) of Methanococcus maripaludis (MmCpn): qHTS. Potency, µM (titrated, usually from 76.9 µM), without a hit: top-dose activity, negative = inhibition, most hits filed as inhibitors. actives 0.031% (n = 330,000). purified Mm-Cpn ATPase, ADP Transcreener TR-FRET. Chaperonin Mm-Cpn (Methanococcus maripaludis); also: potency is read from the fitted curve at half-maximal effect; % is scaled to controls: 0 for no effect and ±100 for the full control effect; nearly all actives have a fitted effect of over 80% in size
#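 TR-FRET (320 nm excitation; 590 and 665 nm emission) reports ADP made from 10 uM ATP by 25 nM enzyme; compounds were preincubated 10 min, reaction run 30 min, both at 37°C.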
# RGS4 inhibitor: Inhibitors of Regulator of G Protein Signaling (RGS) 4: qHTS; Regulator of G-protein signaling 4 (Homo sapiens), P49798; Transcreener GDP fluorescence polarization, RGS4-accelerated GTP hydrolysis; Potency, µM (series often up to 114 µM), for inactives: top-dose activity change, negative = inhibition, most hits filed as inhibitors; actives 0.039% (n = 390,000); AID 504845, 2011; also: potency is read from the fitted curve at half-maximal effect; % is scaled to controls: 0 for no effect and ±100 for the full control effect; nearly all actives have a fitted effect of over 75% in size
# Target sequence (P49798 whole entry, looked up): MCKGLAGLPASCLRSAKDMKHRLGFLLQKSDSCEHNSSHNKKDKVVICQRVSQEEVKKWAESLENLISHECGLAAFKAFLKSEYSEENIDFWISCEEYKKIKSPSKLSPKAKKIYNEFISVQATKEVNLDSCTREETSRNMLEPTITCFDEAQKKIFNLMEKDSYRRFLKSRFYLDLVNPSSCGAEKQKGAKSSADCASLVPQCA
#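 MLSMR compounds (23 nl, pin-transferred) preincubated 10 min at room temperature with a 500nM (2x) first reagent, then RGS4 at 900nM (2x) plus Transcreener GDP mix added; fluorescence polarization (620/688 nm) read before and after 90 min at 30 °C.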
# PTHR1 agonist: qHTS for PTHR1 Agonists: Primary Screen; Potency, µM (doses to about 115 µM), inactives show at the top dose activation, most hits filed as activators; HEK293 GP2 PTHR1 cells, GloSensor cAMP luminescence, 1 h; actives 0.075% (n = 410,000); Parathyroid hormone/parathyroid hormone-related peptide receptor (Homo sapiens), Q03431; also: potency is read from the fitted curve at half-maximal effect; nearly all actives have a fitted effect of over 55% in size
#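 HEK-293-derived GP2 cells expressing PTHR1 and a GloSensor cAMP reporter, 3,000/well, plated overnight, given luciferin plus IBMX (each 0.5 mM as added) for 1 h at 37 °C, then compound for 1 h at 37 °C. Luminescence was read after 15 min at room temperature.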
# Active calls of the source: *; i = inactive; ? = inconclusive; · = not tested or not shown; ! = repeats disagree; [ ] = remark or other dose. The list is not random: actives were taken first. Their share in the collection is about 0.36%. Unless noted, calls follow the shape of the dose curve; as a rule, active = well fitted curve in the direction sought with a large enough effect; inconclusive = small, poorly fitted or top-dose-only effect, or another doubt; inactive = no such curve, though single readings can be large; an effect the other way counts as inactive or inconclusive.
SMILES,CCT chaperon mod,ERG-DNA inh,Mm-Cpn inhibitor,RGS4 inhibitor,PTHR1 agonist
COc1ccccc1-c1noc2c1C(=O)N(Cc1cn(C3CCCC3)nn1)CC2,-37.5*,·,·,·,-16.6%
Cc1ccc(S(=O)(=O)Nc2ccc(O)c(Sc3ncn[nH]3)c2)cc1,-0.7,1.3%,3.8%,2.2%,-4.3%
S=c1[nH]nc(COc2ccccc2)n1/N=C/C=C/c1ccccc1,-86.6*,7.2%,-0.1%,?,-15.8%
Cc1cccc(N2CCN(C(=O)c3ccc4c(c3)N(Cc3cccc(Cl)c3)C(=O)c3ccccc3S4=O)CC2C)c1 (configuration not stated),·,-0.9%,·,-3.1%,i
CC1Cc2ccccc2N1C(=O)CN1C(=O)COc2ccccc21 (configuration not stated),-0.4,-1.7%,2.8%,13.9%,-13.5%
CCN(CC)C(=O)[C@H]1C[C@H](CC(=O)NC(C)(C)C)C(=O)N2CCc3c([nH]c4cc(-c5ccco5)ccc34)[C@]12C,0.9,2.4%,1.9%,-26.7%,-8.6%
O=C(CCNC(=O)C1CCN(S(=O)(=O)c2ccccc2)CC1)NCc1ccc(Cl)cc1,-80.1*,-0.5%,0.3%,?,-26.7%
Cc1ccccc1NC(=S)NNc1ncc(C(F)(F)F)cc1Cl,-1.9,-2.4%,50.1µM*,?,-15.3%
CC1Cc2ccccc2N1C(=O)CN1C(=O)CN(C)C(=O)c2ccccc21 (configuration not stated),-34.7*,3.4%,1.7%,-10.7%,-6.8%[57.5 µM]
Cc1ccc(NC(=O)CCN2C(=O)c3ccccc3Sc3ncccc32)cc1,-0.1,2.6%,-3.2%,27.3%[11.4 µM],50.1µM*!
CCN(CC)CCN1CNC(=S)NC1,-34.3*,·,·,·,i
Cc1cc(C)c(S(=O)(=O)NCCn2c(C)cc3ccccc32)c(C)c1,0.0,?,35.5µM*,-1.3%,-55.5%
CCN(CC)S(=O)(=O)c1ccc(C(=O)NC(=S)N2CCN(c3ccccc3O)CC2)cc1,-52.1*,·,·,·,-21.8%
Cc1ccccc1NC(=O)Cc1nc(COC(=O)CSc2ccccc2)cs1,1.7,0.3%,-3.8%,11.7%,-17.6%
O=C(Nc1cccc(-c2cn3ccccc3n2)c1)c1cc2ccccc2oc1=O,-60.7*,-5.9%,-3.9%,?,-20.0%[57.5 µM]
S=c1[nH]nc(-c2ccccn2)n1/N=C/c1cccs1,-32.2*,·,-1.1%,6.9%,i
COc1ccc(NC(=O)CSc2nnc(CCC(=O)O)c(=O)n2N)cc1,-56.1*,2.9%,-1.5%,-9.1%,i
CC1=C(C(N)=O)C(c2cccc(F)c2)n2nc(SCc3ccccc3)nc2N1 (configuration not stated),·,-1.5%,·,-4.1%,i
CC(C)=CC(=O)Nc1c(C)cc(C)cc1Cl,-4.9,-9.7%,-1.8%,-3.8%,i
C(=N\NC1=Nc2cccc3cccc1c23)/c1ccccc1,0.0,27.2%,-3.7%,8.0%,-22.9%
CC(=O)Nc1ccc(S(=O)(=O)NCCc2cn3nc(C)c(C)nc3n2)cc1,-79.3*,-6.5%,0.1%,-7.6%,-15.0%
CCCCC(=O)Nc1nnc(SCc2cc(=O)n3cc(C)ccc3n2)s1,·,-0.1%,·,-4.0%,i
CCSc1cnn(-c2ccccc2)c(=O)c1SCC,0.1,·,?,7.4%,-0.2%[57.5 µM]
COc1ccc(OC)c(NC(=O)N2CC3CCCN3c3ccccc32)c1 (configuration not stated),·,-1.1%,·,-10.9%,-3.5%
CNc1c(NS(=O)(=O)c2ccc(OC)c(Cl)c2)c(=O)oc2ccccc12,-63.5*,-2.2%,4.7%,4.6%,-7.9%
SMILES,CCT chaperon mod,ERG-DNA inh,Mm-Cpn inhibitor,RGS4 inhibitor,PTHR1 agonist
Cc1ccccc1NC(=O)CCN1C(=O)c2ccccc2Sc2ncccc21,·,-2.1%,·,-12.0%,16.5%
Cc1ccc(NC(=O)CSc2nc3ccc(Nc4nc(N5CCOCC5)nc(N5CCOCC5)n4)cc3s2)cc1,-0.4,-1.8%,-1.4%,-12.0%,i
COc1ccccc1-c1c(C)oc2c(CN3CCN(CCO)CC3)c(O)ccc2c1=O,-52.2*,-3.4%,0.1%,27.8%,i
COc1ccc(C(=O)Nc2cc(C(=O)O)cc(C(=O)O)c2)cc1Cl,-0.5,8.9%,0.9%,-4.6%[56.9 µM],-1.7%
CCOc1ccc(OCCC(=O)OCC(=O)Nc2ccc(Cl)cn2)cc1,-32.7*,-1.1%,1.7%,1.3%,i
COc1ccc(NC(=O)/C=C/C(=O)O)cc1Cl,-0.9,·,6.31µM*,-21.4%,-16.9%
Cc1ccc(S(=O)(=O)Oc2ccc(/C=C(/NC(=O)c3ccccc3)C(=O)Nc3ccccc3)cc2)cc1,-66.8*,-11.9%,3.1%,-9.1%,-13.5%[57.5 µM]
CCn1c(-c2cc(-c3cc(C)ccc3C)nc3ccccc23)n[nH]c1=S,-72.2*,-5.7%,-0.2%,-9.4%,i
Cc1c(C#N)c2ncn(Cc3ccccn3)c(=O)c2n1-c1ccccc1,-79.6*,-0.7%,0.3%,-2.9%[11.4 µM],-3.0%
COC(=O)CN1C(=O)[C@H]2[C@@H](C3CC3)N3C(=O)CN(Cc4ccccn4)C(=O)[C@@]3(Cc3ccccc3)[C@H]2C1=O,-39.9*,-2.3%,2.2%,17.8%,14.0%
CCn1c(-c2cc(-c3ccc(C)c(C)c3)nc3ccccc23)n[nH]c1=S,·,·,-3.2%,·,·
CCCNc1ncnc2c1c(-c1ccccc1)cn2-c1ccccc1,·,-3.5%,·,-25.9%,-6.2%
Cc1c(C2=CCN(S(=O)(=O)c3ccc(CC(C)C)cc3)CC2)c2ccccc2n1CC(=O)N1CCCC1,·,?,·,1.9%,44.7µM*
CCOc1ccccc1CNC(=O)c1[nH]c2ccccc2c1Sc1ccccc1,·,0.7%,·,-7.2%,i
Cc1cccc(Cn2c(COc3ccc(Cl)cc3)nc3ccccc32)c1,·,-1.6%,·,21.6%,-22.2%
OC[C@H]1OC(O)[C@H](O)[C@@H](O)[C@H]1O (some centres not stated),-1.0,-8.7%,-1.4%,-10.6%,-16.2%
CC(=Nc1ccccc1)C1=C(O)C(Cc2cccc(F)c2)NC1=O (configuration not stated),-3.5,·,·,·,i
CCCN(C(=O)NCc1noc2ccc(C)cc12)c1ccc(Cl)c(Cl)c1,·,-3.3%,·,-2.7%,i
COc1ccc(-c2cc(C(=O)N3CCN(c4ncccn4)CC3)c3ccccc3n2)cc1OC,-60.2*,10.9%,1.0%,-39.9%,-44.9%
